Assay results taken from PubChem BioAssay (EPA / NIEHS).
Several values for one entry are separate records, joined by “and”; a condition that tells them apart may be missing. Equal entries are not always repeated. A structure can be active in one record and inactive in another. Activity calls are given as the source filed them. How the source made its calls: active means hit-call score of the fitted dose curve at least 0.9, where 1 is the maximum; inactive means score below 0.9.

What was measured:
[1] = APR_HepG2_CellCycleArrest_1hr: Apredica 1-hour HepG2 Assay for Cell Cycle Arrest (AID 2282666); conditions: high-content imaging, actives raise or lower the signal
How it was run: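 HepG2 cells exposed for 1 h to 0.39–200 uM compound (0.5% DMSO). Fixed, Hoechst-stained nuclei imaged by ArrayScan; DNA content quantified by Cell Cycle analysis; bidirectional fit against DMSO.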

[2] = APR_HepG2_NuclearSize_1hr: Apredica 1-hour HepG2 Assay for Nuclear Size (AID 2282670); conditions: high-content imaging, actives raise or lower the signal
How it was run: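 HepG2 cells dosed 1 hr with 0.39–200 uM compound (0.5% DMSO), formaldehyde-fixed, Hoechst 33342-stained and imaged at 20x; nuclear diameter from nuclear stain, fitted bidirectionally against DMSO.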

[3] = APR_HepG2_MitoticArrest_1hr: Apredica 1-hour HepG2 Assay for Mitotic Arrest (AID 2282672); conditions: high-content imaging, actives raise or lower the signal
How it was run: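 HepG2 cells exposed 1 hr to compounds at 0.39–200 uM (0.5% v/v DMSO final), then fixed in 3.7% formaldehyde and immunostained for phospho-histone H3 with Hoechst 33342. Mitotic arrest scored by automated fluorescence imaging, fitted bidirectionally versus DMSO.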

[4] = APR_HepG2_MitoMass_1hr: Apredica 1-hour HepG2 Assay for Mitochondrial Mass (AID 2282674); conditions: high-content imaging, actives raise or lower the signal
How it was run: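 HepG2 cells dosed 1 hr with 0.39-200 uM compound (0.5% DMSO), duplicate wells. Mitochondria stained with 250 nM MitoTracker Red CMXRos for 30 min before formaldehyde fixation, imaged at 20x by ArrayScan; bidirectional fit versus DMSO.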

[5] = APR_HepG2_CellCycleArrest_24hr: Apredica 24-hour HepG2 Assay for Cell Cycle Arrest (AID 2282905); conditions: imaging, actives raise or lower the signal;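 further: cell cycle arrest scored as ratio of 2N to 4N nuclear DNA content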
How it was run: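 Cell cycle arrest is scored from nuclear DNA content measured by high-content imaging of Hoechst 33342-stained HepG2 cells following 24-hour treatment at ten concentrations up to 200 uM, with DMSO as baseline.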

[6] = APR_HepG2_NuclearSize_24hr: Apredica 24-hour HepG2 Assay for Nuclear Size (AID 2282907); conditions: high-content imaging, actives raise or lower the signal
How it was run: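 Compounds in DMSO (final 0.5%) were added to human HepG2 hepatoma cells at ten concentrations up to 200 uM for 24 hr. Fixed nuclei were stained with Hoechst 33342, and nuclear diameter was quantified from automated images.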

[7] = APR_HepG2_MicrotubuleCSK_24hr: Apredica 24-hour HepG2 Assay for Microtubule CSK Stabilty (AID 2282909); conditions: HepG2 microtubule cytoskeleton imaging, actives raise or lower the signal
How it was run: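 Steps: dose HepG2 for 24 h (0.39–200 uM, 0.5% DMSO); fix 30 min in 3.7% formaldehyde at room temperature; permeabilize; stain alpha-tubulin 60 min; image microtubule cytoskeleton at 20x. Signal change fitted in both directions relative to DMSO.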

[8] = APR_HepG2_MitoticArrest_24hr: Apredica 24-hour HepG2 Assay for Mitotic Arrest (AID 2282910); conditions: high-content imaging, actives raise or lower the signal
How it was run: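 HepG2 human liver cells were exposed to compounds at 0.39–200 uM (10 concentrations, duplicate) in 0.5% v/v DMSO for 24 hr, then fixed and immunostained for phospho-histone H3 with Hoechst 33342. Mitotic arrest came from HCS fluorescent imaging, fitted bidirectionally against DMSO.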

[9] = APR_HepG2_MitoMembPot_24hr: Apredica 24-hour HepG2 Assay for Mitochondrial Membrane Potential (AID 2282911); conditions: imaging, actives raise or lower the signal
How it was run: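 Mitochondrial membrane potential imaged via MitoTracker Red CMXRos (250 nM, 30 min pre-fixation) in fixed HepG2 cells with Hoechst nuclear identification. Ten concentrations 0.39–200 uM, 24 h treatment, 0.5% DMSO; CCCP as positive control.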

[10] = APR_HepG2_MitoMass_24hr: Apredica 24-hour HepG2 Assay for Mitochondrial Mass (AID 2282912); conditions: high-content imaging, actives raise or lower the signal
How it was run: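 The liver line HepG2 was dosed in duplicate across a 0.39–200 uM series, with final DMSO held at 0.5% v/v, and harvested at 24 hr. High-content imaging measured mitochondrial dye staining.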

[11] = APR_HepG2_p53Act_24hr: Apredica 24-hour HepG2 Assay for p53 Activation (AID 2282913); conditions: high-content imaging, actives raise or lower the signal;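 further: p53 protein immunofluorescence averaged per cell in HepG2 with Hoechst nuclei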
How it was run: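 Fluorescence imaging of formaldehyde-fixed HepG2 cells labelled for p53 and with Hoechst, 24 h after dosing (0.39–200 uM, duplicate wells, 0.5% v/v DMSO). Signal fitted in both directions relative to DMSO.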

[12] = APR_HepG2_CellCycleArrest_72hr: Apredica 72-hour HepG2 Assay for Cell Cycle Arrest (AID 2282914); conditions: high-content imaging, actives raise or lower the signal
How it was run: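 Read-out: nuclear DNA content from Hoechst 33342 high-content imaging (20x, six fields/well) after 3.7% formaldehyde fixation, fitted bidirectionally against DMSO. Treatment was 72 h in HepG2, ten concentrations 0.39–200 uM, duplicate, 0.5% DMSO.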

[13] = APR_HepG2_CellLoss_24hr: Apredica 24-hour HepG2 Assay for Cell Loss (AID 2282908); conditions: high-content imaging;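 on AC50: fit in both directions so a hit may be cell loss or gain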
How it was run: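 Cell number is quantified by fluorescence imaging of Hoechst 33342-stained nuclei following dosing at 0.39–200 uM in 0.5% DMSO. Curves are fitted in both directions from the DMSO baseline.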

[14] = APR_HepG2_MitoMembPot_1hr: Apredica 1-hour HepG2 Assay for Mitochondrial Membrane Potential (AID 2282675); conditions: imaging, actives raise or lower the signal
How it was run: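 HepG2 cells dosed 1 hour with 0.39–200 uM compound in duplicate, 0.5% DMSO final. MitoTracker Red CMXRos (250 nM, 30 min) loaded before formaldehyde fixation; fluorescence quantified by high-content imaging, bidirectional fitting versus DMSO.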

[15] = APR_HepG2_StressKinase_1hr: Apredica 1-hour HepG2 Assay for Stress Kinase (AID 2282906); conditions: HepG2 stress kinase (phospho-c-Jun) imaging, actives raise or lower the signal
How it was run: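 HepG2 cells dosed 0.39-200 uM (0.5% DMSO) for 1 h, then formaldehyde-fixed. Stress kinase read by phospho-c-Jun immunofluorescence using high-content imaging; bidirectional fit vs DMSO.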

[16] = APR_HepG2_MicrotubuleCSK_1hr: Apredica 1-hour HepG2 Assay for Microtubule CSK Stabilty (AID 2282669); conditions: HepG2 microtubule cytoskeleton imaging, actives raise or lower the signal
How it was run: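 HepG2 cells exposed 1 h to 0.39–200 uM compound (0.5% DMSO, duplicates), then formaldehyde-fixed, permeabilized and immunostained for alpha-tubulin with Hoechst nuclei. Imaged by ArrayScan high-content analysis; bidirectional fit versus DMSO.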

Measured: AC50

CN1CSC(=S)N(C)C1
active: [8] 27 µM | [12] 6.04 µM
not listed: [13] | [14] | [15] | [16]
inactive: all other assays above

Cc1cc(C)nc(NC(=O)NS(=O)(=O)c2ccccc2C(=O)OC2COC2)n1
not listed: [5] | [13] | [14] | [15] | [16]
inactive: all other assays above

CCC(C)(C)C(=O)OC1=C(c2ccc(Cl)cc2Cl)C(=O)OC12CCCCC2
active: [5] 60.2 µM | [13] 137 µM | [7] 100 µM
not listed: [14] | [15] | [16]
inactive: all other assays above

COc1cc(OC)nc(NC(=O)NS(=O)(=O)c2cc(NC=O)ccc2C(=O)N(C)C)n1
not listed: [5] | [13] | [15] | [16]
inactive: all other assays above

CC(C)(C)C(O)C(Oc1ccc(Cl)cc1)n1cncn1 (stereo unspecified)
inactive: [1] | [2] | [3] | [4] | [6] | [7] | [8] | [9] | [10] | [11] | [12]
active: [12] 105 µM and 88.3 µM and 39.4 µM

COC(=O)c1ccccc1S(=O)(=O)NC(=O)N(C)c1nc(C)nc(OC)n1
not listed: [5] | [14] | [15] | [16]
inactive: all other assays above

CCC(C)(NC(=O)c1cc(Cl)c(C)c(Cl)c1)C(=O)CCl (stereo unspecified)
active: [5] 12.8 µM | [13] 32.3 µM | [8] 8.8 µM | [9] 30.1 µM
not listed: [14] | [15] | [16]
inactive: all other assays above

O=C(O)C(F)(F)C(F)(F)C(F)(F)C(F)(F)C(F)(F)C(F)(F)C(F)(F)F
not listed: [5] | [13] | [14] | [15] | [16]
inactive: all other assays above

CCOCN(C(=O)CCl)c1c(C)cccc1CC
active: [5] 30.6 µM | [6] 33.4 µM | [7] 99.6 µM | [8] 17.9 µM | [9] 50.7 µM | [10] 65.1 µM | [11] 31.9 µM | [12] 29.4 µM
inactive: [1] | [2] | [3] | [4]

CC(C)OC(=O)Nc1cccc(Cl)c1
not listed: [5] | [14] | [16]
inactive: all other assays above

O=C(O)CCCOc1ccc(Cl)cc1Cl
not listed: [13] | [14] | [15] | [16]
inactive: all other assays above

COc1nn(CSP(=S)(OC)OC)c(=O)s1
not listed: [5] | [13] | [14] | [15]
inactive: all other assays above

COC(=O)c1ccccc1CS(=O)(=O)NC(=O)Nc1nc(OC)cc(OC)n1
not listed: [5] | [15] | [16]
inactive: all other assays above

O=[N+]([O-])c1c(Cl)c(Cl)c(Cl)c(Cl)c1Cl
active: [12] 81.9 µM
not listed: [5] | [13] | [16]
inactive: all other assays above
